Among the data in paper PMC7862700, “An all-to-all approach to the identification of sequence-specific readers for epigenetic DNA modifications on cytosine” are binding signal values, retold here.

Holding throughout (test): DAPPL (digital affinity profiling via proximity ligation, sequencing); 10 mM Tris-HCl pH 7.5, 50 mM NaCl, 1 mM DTT, 4% glycerol, room temperature, 30 min; GST-TFs on glutathione beads, 16-mer random dsDNA library, 0.1% formaldehyde crosslink after washing; high values mean tight binding
In assay [1] the target is T1, FEV (Homo sapiens, UniProt Q99581 1-238).
T1 sequence: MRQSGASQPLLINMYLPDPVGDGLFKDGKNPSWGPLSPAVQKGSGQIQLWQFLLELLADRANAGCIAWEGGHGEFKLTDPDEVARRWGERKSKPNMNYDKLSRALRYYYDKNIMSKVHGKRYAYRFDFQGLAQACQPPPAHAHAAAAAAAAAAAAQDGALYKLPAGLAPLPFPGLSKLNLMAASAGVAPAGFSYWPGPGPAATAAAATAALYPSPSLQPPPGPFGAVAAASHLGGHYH
The note with it: protein: recombinant; tags: N-terminal GST; dsDNA, one strand shown. The method in brief: (§1)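 Pools of DNA-barcoded human transcription factors, expressed in yeast as GST fusions on glutathione beads and combined with a tag-only sample, were incubated with 200 nmole of a 16-mer random double-stranded DNA library. Incubation took 30 min at room temperature in Tris/NaCl/DTT/glycerol buffer and was followed by washing, 0.1% formaldehyde crosslinking, proximity ligation (BsaI/T4 ligase, 1 h, 37 °C), PCR amplification and sequencing on an Illumina NextSeq500. Binding signal is the ratio of a hexamer's read frequency for a factor to its frequency for the tag-only sample.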

In assay [2] the target is ETV5 (Homo sapiens, UniProt P41161 1-510). The note with it: protein: recombinant; tags: N-terminal GST; dsDNA, one strand shown. The method in brief: as §1
The target in assay [3] is HSF1 (Homo sapiens, UniProt Q00613 1-529). The note with it: protein: recombinant; tags: N-terminal GST; chain copies: 3; dsDNA, one strand shown. The method in brief:
as §1

Assay [4] has as its target T2, SPIC (Homo sapiens, UniProt Q8N5J4 1-248).
T2 sequence: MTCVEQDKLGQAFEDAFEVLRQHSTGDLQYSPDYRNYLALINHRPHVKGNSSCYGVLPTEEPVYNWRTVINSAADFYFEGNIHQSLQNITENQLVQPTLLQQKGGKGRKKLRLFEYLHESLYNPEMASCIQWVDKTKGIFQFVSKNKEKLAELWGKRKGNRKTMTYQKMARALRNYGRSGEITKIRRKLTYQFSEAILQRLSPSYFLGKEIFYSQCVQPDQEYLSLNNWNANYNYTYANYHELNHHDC
The note with it: protein: recombinant; tags: N-terminal GST; dsDNA, one strand shown. The method in brief: as §1

Assay [5] addresses ELF4 (Homo sapiens, UniProt Q99607 1-663). The note with it: protein: recombinant; tags: N-terminal GST; dsDNA, one strand shown. The method in brief: as §1
Assay [6] has as its target T3, ELK4 (Homo sapiens, UniProt P28324-2 1-405).
T3 sequence: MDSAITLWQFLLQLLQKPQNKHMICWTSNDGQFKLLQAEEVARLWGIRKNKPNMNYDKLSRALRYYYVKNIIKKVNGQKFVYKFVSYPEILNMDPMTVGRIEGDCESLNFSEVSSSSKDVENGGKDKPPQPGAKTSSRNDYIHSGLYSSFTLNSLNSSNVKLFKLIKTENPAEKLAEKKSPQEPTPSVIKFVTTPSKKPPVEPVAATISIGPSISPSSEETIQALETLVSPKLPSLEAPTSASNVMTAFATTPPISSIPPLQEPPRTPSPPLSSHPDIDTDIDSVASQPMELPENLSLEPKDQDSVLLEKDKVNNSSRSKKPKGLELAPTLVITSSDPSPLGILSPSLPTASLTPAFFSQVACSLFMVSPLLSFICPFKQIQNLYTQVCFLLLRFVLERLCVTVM
The note with it: protein: recombinant; tags: N-terminal GST; dsDNA, one strand shown. In a few lines:
as §1

The target of assay [7] is T4, ETV2 (Homo sapiens, UniProt O00321 1-342).
T4 sequence: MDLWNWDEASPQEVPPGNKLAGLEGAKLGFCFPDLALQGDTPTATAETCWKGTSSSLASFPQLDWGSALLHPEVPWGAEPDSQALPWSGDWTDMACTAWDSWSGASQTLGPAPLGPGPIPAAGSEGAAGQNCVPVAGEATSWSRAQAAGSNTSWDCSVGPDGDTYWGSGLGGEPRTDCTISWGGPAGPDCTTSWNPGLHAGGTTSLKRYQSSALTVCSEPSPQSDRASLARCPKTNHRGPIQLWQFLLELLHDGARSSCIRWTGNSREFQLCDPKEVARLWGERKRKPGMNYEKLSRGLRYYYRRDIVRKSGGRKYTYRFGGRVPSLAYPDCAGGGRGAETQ
The note with it: protein: recombinant; tags: N-terminal GST; dsDNA, one strand shown. The method in brief:
as §1

Assay [8] concerns the target T5, ELF3 (Homo sapiens, UniProt P78545 1-371).
T5 sequence: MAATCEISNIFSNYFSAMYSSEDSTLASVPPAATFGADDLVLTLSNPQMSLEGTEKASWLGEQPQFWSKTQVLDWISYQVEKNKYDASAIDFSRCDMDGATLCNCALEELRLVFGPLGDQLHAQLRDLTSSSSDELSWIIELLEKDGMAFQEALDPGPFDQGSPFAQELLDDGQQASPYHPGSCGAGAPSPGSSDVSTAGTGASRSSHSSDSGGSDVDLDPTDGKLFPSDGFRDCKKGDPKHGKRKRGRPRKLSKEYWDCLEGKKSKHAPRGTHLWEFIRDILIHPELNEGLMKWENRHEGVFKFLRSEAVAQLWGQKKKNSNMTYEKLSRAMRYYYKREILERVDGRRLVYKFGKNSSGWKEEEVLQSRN
The note with it: protein: recombinant; tags: N-terminal GST; dsDNA, one strand shown. The method in brief:
as §1

Assay [9] has as its target CRX (Homo sapiens, UniProt O43186 1-299). The note with it: protein: recombinant; tags: N-terminal GST; dsDNA, one strand shown. The method in brief: as §1
For assay [10], the target named is ETV1 (Homo sapiens, UniProt P50549 1-477). The note with it: protein: recombinant; tags: N-terminal GST; dsDNA, one strand shown. In a few lines:
as §1

For assay [11], the target named is T6, ERF (Homo sapiens, UniProt P50548 1-548).
T6 sequence: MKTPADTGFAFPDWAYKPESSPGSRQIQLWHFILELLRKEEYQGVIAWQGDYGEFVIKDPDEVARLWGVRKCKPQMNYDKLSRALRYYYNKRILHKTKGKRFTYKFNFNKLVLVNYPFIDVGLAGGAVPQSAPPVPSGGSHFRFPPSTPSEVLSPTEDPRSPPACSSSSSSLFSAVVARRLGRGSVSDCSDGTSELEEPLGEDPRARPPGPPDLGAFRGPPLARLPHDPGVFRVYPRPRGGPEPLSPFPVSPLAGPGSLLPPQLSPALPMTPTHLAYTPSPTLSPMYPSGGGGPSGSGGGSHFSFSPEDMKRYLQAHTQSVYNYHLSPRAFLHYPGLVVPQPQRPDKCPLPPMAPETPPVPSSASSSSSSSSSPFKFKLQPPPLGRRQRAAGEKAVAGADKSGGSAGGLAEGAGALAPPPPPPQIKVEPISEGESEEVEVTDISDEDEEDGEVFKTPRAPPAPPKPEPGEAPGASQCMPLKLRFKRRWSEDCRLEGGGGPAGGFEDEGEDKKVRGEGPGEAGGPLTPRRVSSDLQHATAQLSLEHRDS
The note with it: protein: recombinant; tags: N-terminal GST; dsDNA, one strand shown. The method in brief:
as §1

The target in assay [12] is T7, ETV3L (Homo sapiens, UniProt Q6ZN32 1-361).
T7 sequence: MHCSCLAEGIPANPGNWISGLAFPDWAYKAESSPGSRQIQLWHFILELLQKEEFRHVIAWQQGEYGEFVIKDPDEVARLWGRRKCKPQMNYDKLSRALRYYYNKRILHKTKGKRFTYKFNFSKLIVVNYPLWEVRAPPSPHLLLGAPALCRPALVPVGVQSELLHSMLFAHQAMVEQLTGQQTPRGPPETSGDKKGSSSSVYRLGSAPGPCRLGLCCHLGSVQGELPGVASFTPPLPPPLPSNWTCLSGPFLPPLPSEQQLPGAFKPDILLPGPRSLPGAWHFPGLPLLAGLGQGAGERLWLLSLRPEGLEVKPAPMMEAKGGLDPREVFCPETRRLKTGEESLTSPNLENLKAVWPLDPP
The note with it: protein: recombinant; tags: N-terminal GST; dsDNA, one strand shown. The method in brief:
as §1

The target in assay [13] is T8, ETS2 (Homo sapiens, UniProt P15036 1-469).
T8 sequence: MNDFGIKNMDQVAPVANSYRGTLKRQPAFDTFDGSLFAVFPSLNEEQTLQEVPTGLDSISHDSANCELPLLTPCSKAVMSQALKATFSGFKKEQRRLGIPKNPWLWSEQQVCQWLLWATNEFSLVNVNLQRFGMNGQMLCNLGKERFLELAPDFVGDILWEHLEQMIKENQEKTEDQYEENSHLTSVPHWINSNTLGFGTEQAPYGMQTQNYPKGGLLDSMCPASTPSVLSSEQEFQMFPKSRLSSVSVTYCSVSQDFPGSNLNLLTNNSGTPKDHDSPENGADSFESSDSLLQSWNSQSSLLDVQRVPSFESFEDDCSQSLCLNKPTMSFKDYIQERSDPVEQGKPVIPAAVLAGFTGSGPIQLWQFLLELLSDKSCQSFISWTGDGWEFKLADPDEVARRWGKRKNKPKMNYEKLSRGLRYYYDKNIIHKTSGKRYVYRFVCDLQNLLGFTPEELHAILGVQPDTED
The note with it: protein: recombinant; tags: N-terminal GST; dsDNA, one strand shown. The method in brief:
as §1

For assay [14], the target named is T9, SPDEF (Homo sapiens, UniProt O95238 1-335).
T9 sequence: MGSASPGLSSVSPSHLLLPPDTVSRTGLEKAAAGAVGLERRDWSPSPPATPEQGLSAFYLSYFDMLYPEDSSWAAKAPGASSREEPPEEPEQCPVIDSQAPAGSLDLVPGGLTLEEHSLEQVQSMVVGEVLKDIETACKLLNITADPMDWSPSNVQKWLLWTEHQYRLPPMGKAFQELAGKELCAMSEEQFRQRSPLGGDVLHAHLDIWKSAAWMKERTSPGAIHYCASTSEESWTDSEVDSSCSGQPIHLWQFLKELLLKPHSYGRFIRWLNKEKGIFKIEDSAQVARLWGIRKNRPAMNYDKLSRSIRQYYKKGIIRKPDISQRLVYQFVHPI
The note with it: protein: recombinant; tags: N-terminal GST; dsDNA, one strand shown. In a few lines:
as §1

Assay [15] deals with T10, ETV7 (Homo sapiens, UniProt Q9Y603 1-341).
T10 sequence: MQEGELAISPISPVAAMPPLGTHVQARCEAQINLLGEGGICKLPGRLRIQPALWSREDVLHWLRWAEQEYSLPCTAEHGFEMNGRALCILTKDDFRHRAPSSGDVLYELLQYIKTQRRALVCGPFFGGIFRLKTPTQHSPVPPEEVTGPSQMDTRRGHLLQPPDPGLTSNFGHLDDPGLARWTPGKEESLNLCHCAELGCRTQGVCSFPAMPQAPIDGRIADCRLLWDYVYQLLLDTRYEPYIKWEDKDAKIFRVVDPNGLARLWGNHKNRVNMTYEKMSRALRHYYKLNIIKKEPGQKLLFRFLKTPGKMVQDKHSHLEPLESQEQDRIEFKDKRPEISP
The note with it: protein: recombinant; tags: N-terminal GST; dsDNA, one strand shown. The method in brief: as §1

The target of assay [16] is T11, ELF5 (Homo sapiens, UniProt Q9UKW6-2 1-255).
T11 sequence: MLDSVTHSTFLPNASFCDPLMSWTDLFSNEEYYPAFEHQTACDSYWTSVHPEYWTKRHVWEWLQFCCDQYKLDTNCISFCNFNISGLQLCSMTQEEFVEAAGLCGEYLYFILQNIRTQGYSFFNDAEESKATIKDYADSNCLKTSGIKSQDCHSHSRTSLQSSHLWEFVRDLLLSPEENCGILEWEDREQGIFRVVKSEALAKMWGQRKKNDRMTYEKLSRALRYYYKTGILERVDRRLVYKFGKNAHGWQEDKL
The note with it: protein: recombinant; tags: N-terminal GST; dsDNA, one strand shown. The method in brief: as §1

In assay [17] the target is T12, ETV3 (Homo sapiens, UniProt P41162-2 1-143).
T12 sequence: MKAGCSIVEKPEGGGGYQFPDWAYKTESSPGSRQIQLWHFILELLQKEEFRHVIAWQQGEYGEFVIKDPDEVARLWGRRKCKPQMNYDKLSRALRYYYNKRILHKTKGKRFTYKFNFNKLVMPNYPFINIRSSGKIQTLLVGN
The note with it: protein: recombinant; tags: N-terminal GST; dsDNA, one strand shown. The method in brief: as §1

Assay [18] concerns the target ETV6 (Homo sapiens, UniProt P41212 1-452). The note with it: protein: recombinant; tags: N-terminal GST; dsDNA, one strand shown. In a few lines: as §1

Sequence of HSF1 (Q00613 whole entry): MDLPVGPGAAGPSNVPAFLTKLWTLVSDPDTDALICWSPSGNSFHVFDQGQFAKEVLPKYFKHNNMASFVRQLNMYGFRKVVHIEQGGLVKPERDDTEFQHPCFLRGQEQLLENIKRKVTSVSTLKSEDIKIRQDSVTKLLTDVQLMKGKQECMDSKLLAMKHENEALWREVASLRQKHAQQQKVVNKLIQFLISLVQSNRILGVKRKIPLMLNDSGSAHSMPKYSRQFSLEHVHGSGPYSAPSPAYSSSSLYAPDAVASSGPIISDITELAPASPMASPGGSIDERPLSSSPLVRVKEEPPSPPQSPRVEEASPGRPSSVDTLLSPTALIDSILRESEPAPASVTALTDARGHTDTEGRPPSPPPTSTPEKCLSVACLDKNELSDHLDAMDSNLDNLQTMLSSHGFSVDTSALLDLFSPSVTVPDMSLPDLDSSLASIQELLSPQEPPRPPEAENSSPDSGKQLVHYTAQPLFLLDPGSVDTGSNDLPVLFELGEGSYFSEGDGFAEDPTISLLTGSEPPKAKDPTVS
Sequence of ETV6 (P41212 whole entry): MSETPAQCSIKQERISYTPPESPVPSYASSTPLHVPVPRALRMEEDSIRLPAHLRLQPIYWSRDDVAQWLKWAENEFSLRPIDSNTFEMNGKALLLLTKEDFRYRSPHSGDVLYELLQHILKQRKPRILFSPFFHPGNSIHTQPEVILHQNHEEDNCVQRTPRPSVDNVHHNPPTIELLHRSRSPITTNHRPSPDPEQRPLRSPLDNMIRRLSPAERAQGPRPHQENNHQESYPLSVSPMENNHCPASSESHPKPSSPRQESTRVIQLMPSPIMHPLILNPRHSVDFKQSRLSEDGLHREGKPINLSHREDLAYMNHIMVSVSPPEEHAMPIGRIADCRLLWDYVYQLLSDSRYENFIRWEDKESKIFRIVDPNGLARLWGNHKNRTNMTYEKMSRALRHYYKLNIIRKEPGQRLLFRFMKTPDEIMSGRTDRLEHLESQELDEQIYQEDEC
Sequence of ETV5 (P41161 whole entry): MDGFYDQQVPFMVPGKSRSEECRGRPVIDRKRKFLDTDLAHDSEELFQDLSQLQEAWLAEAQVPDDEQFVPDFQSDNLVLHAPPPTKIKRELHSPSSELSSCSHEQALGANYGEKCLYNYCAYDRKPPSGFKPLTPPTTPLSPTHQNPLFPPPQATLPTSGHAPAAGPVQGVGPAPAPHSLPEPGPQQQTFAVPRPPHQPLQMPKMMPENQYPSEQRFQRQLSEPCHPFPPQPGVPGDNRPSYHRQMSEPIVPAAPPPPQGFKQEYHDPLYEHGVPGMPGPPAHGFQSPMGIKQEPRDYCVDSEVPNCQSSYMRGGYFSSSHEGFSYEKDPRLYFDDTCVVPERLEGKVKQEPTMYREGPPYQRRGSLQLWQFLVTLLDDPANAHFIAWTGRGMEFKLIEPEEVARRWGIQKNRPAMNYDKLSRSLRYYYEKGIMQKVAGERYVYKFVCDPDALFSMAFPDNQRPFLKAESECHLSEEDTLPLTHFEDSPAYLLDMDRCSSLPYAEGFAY
Sequence of CRX (O43186 whole entry): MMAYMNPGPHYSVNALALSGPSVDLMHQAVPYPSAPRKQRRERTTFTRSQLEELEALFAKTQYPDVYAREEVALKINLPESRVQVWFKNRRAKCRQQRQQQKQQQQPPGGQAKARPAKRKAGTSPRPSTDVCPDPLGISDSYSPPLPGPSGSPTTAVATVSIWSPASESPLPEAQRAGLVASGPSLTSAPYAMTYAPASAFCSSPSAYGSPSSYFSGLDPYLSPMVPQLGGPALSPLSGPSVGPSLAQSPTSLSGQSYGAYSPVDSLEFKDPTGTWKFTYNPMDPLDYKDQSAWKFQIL
Sequence of ETV1 (P50549 whole entry): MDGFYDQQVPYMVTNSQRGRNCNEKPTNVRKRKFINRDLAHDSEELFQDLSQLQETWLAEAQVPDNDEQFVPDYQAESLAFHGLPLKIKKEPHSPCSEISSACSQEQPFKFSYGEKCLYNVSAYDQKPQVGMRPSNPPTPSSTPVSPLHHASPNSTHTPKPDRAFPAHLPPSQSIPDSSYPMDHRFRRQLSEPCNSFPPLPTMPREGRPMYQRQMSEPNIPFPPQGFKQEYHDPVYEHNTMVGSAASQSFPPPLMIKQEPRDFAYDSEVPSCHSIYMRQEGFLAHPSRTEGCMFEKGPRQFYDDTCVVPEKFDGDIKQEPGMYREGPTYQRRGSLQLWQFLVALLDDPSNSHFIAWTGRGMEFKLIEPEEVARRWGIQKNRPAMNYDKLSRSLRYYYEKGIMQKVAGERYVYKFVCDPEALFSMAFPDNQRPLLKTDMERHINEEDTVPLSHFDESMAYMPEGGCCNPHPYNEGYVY
Sequence of ELF4 (Q99607 whole entry): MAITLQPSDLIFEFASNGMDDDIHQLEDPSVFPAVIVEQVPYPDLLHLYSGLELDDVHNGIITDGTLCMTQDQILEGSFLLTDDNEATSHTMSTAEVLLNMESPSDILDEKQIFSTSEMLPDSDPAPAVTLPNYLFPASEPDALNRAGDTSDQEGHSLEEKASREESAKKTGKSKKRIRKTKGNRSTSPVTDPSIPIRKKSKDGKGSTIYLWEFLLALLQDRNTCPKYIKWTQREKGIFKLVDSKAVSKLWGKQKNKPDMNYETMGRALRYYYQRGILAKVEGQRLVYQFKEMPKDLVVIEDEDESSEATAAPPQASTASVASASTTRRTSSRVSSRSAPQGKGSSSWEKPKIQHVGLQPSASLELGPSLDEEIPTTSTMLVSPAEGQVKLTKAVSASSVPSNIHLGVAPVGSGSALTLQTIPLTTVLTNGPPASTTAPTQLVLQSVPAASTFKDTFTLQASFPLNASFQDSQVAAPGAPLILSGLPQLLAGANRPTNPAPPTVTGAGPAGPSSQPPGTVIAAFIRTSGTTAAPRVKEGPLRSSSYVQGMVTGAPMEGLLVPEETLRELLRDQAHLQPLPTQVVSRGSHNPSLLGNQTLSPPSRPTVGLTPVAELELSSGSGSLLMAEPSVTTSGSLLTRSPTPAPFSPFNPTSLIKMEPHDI

On to TTGCCT, for which the binding signal was 1.19 fold enrichment (6-mer frequency, TF over GST control) in assay [1]; 1.22 fold enrichment (6-mer frequency, TF over GST control) in [2]; 1.13 fold enrichment (6-mer frequency, TF over GST control) in assay [3]; 1.42 fold enrichment (6-mer frequency, TF over GST control) in assay [4]; 1.29 fold enrichment (6-mer frequency, TF over GST control) in [5]; 1.2 fold enrichment (6-mer frequency, TF over GST control) in [6]. The binding signal in assay [7] is 1.19 fold enrichment (6-mer frequency, TF over GST control); in [8] it was 1.42 fold enrichment (6-mer frequency, TF over GST control); in assay [9] it was 1.16 fold enrichment (6-mer frequency, TF over GST control); in assay [10] it was 1.37 fold enrichment (6-mer frequency, TF over GST control); in assay [11] it was 1.18 fold enrichment (6-mer frequency, TF over GST control); in [12], 1.34 fold enrichment (6-mer frequency, TF over GST control). Moreover, the binding signal is 1.24 fold enrichment (6-mer frequency, TF over GST control) in assay [13]; 1.18 fold enrichment (6-mer frequency, TF over GST control) in assay [14]; 1.23 fold enrichment (6-mer frequency, TF over GST control) in assay [15]; 1.19 fold enrichment (6-mer frequency, TF over GST control) in assay [16]; 1.14 fold enrichment (6-mer frequency, TF over GST control) in [17]; 1.1 fold enrichment (6-mer frequency, TF over GST control) in [18].
